Source: the supplement of paper PMC11732987, “Enantioselective OTUD7B fragment discovery through chemoproteomics screening and high-throughput optimisation” (Communications Chemistry, 2025)

Assays:
Assay in all cases: log2 ratio of Biotin-Ahx-Ub-VS probe labelling (fragment/DMSO); higher = less target engagement (more negative = stronger competition), active = hit call of the paper (q ≤ 0.05, log2 ratio ≤ -1)
Details in all cases: compound concentration: 200 uM; treatment time: 3 h
[1] = target: T1, USP42 (UniProt Q9H9J4)
T1 sequence (whole entry): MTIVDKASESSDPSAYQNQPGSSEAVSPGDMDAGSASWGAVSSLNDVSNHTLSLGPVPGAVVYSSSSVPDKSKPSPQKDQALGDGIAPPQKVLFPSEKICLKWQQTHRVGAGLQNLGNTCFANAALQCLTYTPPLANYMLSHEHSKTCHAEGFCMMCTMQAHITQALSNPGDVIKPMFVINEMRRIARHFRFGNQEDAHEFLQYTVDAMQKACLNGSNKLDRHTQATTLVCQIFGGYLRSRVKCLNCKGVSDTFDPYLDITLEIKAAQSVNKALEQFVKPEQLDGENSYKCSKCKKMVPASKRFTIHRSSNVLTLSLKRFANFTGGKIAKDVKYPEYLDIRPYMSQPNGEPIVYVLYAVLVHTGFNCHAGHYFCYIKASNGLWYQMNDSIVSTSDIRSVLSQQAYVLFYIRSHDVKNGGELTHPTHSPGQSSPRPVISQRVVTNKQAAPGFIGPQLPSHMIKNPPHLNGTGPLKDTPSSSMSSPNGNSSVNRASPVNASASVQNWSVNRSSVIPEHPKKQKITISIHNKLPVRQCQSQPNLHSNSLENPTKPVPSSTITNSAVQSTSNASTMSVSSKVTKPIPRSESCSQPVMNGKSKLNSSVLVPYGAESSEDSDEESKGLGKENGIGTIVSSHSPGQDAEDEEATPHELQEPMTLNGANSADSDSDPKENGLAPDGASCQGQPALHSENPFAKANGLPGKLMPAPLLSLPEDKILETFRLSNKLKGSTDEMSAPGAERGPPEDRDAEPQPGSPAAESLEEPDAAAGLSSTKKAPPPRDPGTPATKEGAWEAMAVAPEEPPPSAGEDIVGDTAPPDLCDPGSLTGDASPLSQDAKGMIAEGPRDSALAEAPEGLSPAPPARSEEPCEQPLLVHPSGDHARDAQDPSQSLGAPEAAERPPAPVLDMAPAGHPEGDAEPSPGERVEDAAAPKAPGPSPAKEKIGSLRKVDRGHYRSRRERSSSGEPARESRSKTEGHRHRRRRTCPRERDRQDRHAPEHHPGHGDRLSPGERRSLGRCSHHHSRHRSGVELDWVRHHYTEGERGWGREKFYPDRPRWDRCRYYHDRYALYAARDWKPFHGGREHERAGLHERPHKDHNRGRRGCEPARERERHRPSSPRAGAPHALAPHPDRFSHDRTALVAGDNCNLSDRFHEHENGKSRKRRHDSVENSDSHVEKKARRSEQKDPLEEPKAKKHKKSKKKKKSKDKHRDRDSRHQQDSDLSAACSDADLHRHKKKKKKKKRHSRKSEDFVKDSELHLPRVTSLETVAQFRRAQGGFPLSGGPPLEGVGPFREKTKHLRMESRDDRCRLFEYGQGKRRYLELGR
Outline: (§1)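 Global-median-normalised Spectronaut label-free quantities were compared by unpaired t-test, and values are average log2 ratios of fragment over vehicle. Only proteins with ≥2 unique peptides were used. HEK293T lysate (495 µg per sample) was treated in triplicate with fragment at 200 µM or vehicle for 3 h and then with Biotin-Ahx-Ub-VS at 0.5 µM final for 1 h. Labelled DUBs were then NeutrAvidin-enriched, digested with LysC and trypsin, and run by diaPASEF LC-MS/MS.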

[2] = target: USP46 (UniProt P62068)
USP46, sequence (P62068 whole entry): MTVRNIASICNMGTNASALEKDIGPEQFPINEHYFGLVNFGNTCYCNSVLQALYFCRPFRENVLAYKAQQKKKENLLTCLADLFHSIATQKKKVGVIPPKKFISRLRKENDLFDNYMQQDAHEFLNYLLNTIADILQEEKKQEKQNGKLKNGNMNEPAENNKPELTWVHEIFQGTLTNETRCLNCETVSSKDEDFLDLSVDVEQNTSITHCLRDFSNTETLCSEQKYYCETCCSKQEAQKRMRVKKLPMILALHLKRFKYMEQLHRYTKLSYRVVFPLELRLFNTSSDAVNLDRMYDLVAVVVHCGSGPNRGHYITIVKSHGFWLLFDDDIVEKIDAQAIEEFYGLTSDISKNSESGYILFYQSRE
Outline: as §1

[3] = target: T2, USP47 (UniProt Q96K76)
T2 sequence (whole entry): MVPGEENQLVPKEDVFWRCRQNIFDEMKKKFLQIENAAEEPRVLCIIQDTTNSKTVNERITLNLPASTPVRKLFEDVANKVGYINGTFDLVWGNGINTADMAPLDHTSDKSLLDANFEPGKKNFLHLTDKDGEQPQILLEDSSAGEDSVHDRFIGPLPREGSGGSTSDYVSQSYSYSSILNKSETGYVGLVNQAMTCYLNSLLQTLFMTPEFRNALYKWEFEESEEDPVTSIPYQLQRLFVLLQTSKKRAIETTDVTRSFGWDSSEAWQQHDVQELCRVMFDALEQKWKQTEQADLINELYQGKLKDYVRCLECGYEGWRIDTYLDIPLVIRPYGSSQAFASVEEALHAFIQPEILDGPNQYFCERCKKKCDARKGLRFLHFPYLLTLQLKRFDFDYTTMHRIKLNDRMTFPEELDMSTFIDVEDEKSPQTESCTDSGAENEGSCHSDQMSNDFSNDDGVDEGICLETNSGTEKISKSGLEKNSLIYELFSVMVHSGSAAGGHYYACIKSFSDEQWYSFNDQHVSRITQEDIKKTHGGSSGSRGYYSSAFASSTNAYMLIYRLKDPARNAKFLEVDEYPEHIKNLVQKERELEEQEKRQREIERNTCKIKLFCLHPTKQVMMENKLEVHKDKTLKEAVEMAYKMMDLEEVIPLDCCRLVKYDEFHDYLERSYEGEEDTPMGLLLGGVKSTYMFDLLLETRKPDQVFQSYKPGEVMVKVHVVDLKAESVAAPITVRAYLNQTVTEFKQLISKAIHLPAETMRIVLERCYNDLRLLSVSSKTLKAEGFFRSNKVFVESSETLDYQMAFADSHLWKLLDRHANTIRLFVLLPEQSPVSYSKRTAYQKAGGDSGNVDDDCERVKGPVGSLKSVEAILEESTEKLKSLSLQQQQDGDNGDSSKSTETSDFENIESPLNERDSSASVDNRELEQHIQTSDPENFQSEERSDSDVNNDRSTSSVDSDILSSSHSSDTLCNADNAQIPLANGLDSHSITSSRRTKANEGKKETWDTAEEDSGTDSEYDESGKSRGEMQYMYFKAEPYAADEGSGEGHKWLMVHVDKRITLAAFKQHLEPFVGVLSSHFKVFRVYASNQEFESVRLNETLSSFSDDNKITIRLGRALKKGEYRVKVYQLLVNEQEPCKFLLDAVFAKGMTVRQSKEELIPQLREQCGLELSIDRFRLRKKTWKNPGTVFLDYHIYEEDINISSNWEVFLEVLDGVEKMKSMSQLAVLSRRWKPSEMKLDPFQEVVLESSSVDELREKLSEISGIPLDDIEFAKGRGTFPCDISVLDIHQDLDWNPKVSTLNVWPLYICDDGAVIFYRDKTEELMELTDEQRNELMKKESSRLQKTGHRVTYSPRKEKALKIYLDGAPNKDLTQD
Outline: as §1

[4] = target: T3, USP48 (UniProt Q86UV5)
T3 sequence (whole entry): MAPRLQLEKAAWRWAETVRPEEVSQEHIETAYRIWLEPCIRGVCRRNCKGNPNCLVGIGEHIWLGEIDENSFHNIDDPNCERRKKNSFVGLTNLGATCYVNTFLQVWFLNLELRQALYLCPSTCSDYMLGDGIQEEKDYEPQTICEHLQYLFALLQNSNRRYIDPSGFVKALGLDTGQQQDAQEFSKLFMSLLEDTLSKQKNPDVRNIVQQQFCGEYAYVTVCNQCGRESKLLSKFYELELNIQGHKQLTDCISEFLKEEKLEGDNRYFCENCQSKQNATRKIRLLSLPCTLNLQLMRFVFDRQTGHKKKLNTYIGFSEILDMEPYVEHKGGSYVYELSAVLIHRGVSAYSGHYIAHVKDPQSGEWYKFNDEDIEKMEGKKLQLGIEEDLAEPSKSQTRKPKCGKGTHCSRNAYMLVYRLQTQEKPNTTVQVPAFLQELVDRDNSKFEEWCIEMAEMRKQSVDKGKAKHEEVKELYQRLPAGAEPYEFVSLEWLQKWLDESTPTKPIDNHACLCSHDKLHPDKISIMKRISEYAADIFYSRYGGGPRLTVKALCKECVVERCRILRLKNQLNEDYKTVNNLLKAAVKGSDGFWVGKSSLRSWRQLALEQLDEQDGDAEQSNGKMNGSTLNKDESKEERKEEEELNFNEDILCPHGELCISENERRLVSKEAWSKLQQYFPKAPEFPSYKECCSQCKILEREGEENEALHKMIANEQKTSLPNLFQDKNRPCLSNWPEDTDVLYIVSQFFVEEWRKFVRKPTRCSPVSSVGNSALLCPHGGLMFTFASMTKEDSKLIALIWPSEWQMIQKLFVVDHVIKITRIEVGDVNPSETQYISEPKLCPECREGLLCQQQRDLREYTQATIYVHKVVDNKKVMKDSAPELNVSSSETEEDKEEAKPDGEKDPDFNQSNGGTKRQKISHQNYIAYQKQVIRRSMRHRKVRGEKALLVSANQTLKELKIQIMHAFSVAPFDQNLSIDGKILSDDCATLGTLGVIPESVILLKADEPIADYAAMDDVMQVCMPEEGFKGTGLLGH
Outline: as §1

[5] = target: T4, USP5 (UniProt P45974)
T4 sequence (whole entry): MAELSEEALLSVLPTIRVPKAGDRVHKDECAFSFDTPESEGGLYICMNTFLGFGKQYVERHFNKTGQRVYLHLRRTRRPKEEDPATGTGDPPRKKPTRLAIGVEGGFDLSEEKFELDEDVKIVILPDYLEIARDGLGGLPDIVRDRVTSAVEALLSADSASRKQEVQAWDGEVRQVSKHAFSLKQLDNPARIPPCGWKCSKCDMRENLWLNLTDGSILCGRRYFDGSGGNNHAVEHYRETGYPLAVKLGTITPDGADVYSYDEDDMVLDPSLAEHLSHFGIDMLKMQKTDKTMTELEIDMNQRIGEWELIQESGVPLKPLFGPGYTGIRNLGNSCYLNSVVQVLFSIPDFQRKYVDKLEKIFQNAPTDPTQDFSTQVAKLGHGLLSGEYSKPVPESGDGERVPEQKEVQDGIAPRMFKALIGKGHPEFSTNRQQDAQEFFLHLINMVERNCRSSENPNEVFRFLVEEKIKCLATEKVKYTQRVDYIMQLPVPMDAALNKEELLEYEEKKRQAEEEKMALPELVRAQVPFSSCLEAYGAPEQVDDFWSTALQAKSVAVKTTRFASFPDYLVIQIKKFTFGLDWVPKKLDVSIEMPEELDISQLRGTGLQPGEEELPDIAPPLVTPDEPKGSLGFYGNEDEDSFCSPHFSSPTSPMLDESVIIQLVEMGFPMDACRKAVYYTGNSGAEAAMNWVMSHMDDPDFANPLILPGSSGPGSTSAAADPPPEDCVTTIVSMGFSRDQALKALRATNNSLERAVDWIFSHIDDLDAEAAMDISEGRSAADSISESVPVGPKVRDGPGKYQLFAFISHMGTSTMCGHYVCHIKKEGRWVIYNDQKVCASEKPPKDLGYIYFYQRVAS
Outline: as §1

[6] = target: USP54 (UniProt Q70EL1)
USP54, sequence (Q70EL1 whole entry): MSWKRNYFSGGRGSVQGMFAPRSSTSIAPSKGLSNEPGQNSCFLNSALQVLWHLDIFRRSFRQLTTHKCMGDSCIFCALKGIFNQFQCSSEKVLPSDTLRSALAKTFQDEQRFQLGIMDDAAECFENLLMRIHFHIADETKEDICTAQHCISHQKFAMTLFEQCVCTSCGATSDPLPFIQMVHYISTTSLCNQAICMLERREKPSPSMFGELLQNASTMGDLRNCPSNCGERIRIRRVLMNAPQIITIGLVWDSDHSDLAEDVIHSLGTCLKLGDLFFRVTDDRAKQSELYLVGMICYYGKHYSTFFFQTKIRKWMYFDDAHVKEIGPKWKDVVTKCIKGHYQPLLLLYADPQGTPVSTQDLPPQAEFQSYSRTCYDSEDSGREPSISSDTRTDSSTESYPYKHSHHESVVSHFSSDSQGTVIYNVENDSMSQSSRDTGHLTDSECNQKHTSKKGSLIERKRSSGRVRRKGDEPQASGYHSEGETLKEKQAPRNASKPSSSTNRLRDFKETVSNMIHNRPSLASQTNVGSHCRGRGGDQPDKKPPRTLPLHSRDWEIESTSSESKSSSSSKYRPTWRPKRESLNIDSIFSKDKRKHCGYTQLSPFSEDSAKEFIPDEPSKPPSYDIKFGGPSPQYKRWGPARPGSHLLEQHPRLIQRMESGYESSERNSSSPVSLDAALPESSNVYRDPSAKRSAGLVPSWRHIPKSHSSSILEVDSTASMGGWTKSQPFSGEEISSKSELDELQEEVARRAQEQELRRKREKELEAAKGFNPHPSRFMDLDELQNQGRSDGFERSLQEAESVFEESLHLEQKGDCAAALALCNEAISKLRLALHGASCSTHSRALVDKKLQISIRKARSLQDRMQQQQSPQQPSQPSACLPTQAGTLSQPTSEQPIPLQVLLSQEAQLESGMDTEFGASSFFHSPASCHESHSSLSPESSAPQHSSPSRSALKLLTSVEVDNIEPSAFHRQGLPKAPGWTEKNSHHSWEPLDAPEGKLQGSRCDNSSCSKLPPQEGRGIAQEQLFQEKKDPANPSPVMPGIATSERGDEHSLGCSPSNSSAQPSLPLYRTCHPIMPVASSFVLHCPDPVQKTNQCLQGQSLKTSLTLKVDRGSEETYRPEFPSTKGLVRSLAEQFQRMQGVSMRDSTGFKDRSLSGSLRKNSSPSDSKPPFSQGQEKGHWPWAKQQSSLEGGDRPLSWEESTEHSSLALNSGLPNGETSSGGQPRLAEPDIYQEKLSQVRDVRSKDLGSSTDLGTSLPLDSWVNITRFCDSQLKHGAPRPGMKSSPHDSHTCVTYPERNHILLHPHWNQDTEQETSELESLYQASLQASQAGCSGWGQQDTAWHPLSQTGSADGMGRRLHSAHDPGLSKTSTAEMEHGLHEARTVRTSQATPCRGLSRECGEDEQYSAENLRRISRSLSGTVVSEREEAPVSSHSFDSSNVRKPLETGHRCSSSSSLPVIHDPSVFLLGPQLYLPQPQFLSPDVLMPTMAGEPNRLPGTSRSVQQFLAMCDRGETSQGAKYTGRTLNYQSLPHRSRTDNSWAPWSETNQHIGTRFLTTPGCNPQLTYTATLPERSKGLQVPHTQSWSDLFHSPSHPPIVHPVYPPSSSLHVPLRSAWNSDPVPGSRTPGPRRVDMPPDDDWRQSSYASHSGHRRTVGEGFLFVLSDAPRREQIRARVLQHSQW
Outline: as §1

[7] = target: USP7 (UniProt Q93009)
USP7, sequence (Q93009 whole entry, looked up): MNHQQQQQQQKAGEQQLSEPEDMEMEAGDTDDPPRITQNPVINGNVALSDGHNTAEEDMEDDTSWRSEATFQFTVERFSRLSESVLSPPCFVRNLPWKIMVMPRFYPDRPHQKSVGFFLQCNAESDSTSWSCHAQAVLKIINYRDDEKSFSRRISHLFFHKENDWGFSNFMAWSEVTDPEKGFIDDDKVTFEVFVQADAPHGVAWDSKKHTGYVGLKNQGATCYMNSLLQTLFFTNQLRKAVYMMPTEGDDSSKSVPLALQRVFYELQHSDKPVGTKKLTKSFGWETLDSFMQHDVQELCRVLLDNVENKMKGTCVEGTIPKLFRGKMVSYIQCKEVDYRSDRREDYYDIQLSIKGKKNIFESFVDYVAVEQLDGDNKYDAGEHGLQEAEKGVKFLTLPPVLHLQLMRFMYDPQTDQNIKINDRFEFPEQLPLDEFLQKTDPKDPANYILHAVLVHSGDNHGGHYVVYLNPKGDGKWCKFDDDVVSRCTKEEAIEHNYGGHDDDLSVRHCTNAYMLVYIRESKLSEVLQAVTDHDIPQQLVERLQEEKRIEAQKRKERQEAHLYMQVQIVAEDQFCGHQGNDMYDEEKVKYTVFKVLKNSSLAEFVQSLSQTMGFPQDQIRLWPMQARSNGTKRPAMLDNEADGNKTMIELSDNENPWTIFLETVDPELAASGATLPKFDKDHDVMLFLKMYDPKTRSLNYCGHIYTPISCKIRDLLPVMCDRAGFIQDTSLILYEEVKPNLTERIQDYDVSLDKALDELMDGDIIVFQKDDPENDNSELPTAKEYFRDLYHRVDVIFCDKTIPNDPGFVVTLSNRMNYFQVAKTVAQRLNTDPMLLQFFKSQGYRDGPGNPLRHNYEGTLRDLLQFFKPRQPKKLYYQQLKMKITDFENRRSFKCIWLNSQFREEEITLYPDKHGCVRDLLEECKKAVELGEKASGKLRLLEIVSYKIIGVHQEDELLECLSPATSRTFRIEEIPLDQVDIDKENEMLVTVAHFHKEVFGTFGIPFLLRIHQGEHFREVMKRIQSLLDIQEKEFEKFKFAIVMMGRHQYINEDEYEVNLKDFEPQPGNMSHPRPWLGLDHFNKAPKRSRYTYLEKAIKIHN
Outline: as §1

[8] = target: T5, USP8 (UniProt P40818)
T5 sequence (whole entry): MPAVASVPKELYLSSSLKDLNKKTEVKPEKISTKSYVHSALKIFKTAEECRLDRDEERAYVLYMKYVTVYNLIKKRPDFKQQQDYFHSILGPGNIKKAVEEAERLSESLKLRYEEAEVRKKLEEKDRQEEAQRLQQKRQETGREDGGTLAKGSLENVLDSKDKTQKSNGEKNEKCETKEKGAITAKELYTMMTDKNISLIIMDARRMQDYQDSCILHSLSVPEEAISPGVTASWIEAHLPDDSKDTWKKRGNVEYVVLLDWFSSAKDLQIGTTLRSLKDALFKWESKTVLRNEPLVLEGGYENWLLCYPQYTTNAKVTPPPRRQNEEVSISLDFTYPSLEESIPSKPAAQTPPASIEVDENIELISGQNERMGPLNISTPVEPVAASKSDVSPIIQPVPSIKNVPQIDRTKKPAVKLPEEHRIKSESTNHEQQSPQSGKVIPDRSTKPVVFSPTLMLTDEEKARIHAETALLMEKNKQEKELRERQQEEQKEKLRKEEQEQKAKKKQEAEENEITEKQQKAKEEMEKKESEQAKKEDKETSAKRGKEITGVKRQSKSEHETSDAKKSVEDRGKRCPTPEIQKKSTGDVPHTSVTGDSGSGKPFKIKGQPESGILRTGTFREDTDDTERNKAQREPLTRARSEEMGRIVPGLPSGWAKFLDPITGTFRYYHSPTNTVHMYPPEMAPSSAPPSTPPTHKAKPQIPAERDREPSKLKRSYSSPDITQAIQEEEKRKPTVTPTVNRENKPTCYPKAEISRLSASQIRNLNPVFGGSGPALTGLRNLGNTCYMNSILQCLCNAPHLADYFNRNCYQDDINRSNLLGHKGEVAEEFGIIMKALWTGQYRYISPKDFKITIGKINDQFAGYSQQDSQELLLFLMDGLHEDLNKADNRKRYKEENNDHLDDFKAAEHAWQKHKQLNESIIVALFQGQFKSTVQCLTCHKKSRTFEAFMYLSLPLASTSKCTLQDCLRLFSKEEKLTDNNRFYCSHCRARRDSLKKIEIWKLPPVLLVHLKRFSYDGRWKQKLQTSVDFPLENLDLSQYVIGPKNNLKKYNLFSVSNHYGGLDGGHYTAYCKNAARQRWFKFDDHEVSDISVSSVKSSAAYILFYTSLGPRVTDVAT
Outline: as §1

[9] = target: USP9X (UniProt Q93008)
Outline: as §1

[10] = target: UniProt O00487
UniProt O00487, sequence (O00487 whole entry): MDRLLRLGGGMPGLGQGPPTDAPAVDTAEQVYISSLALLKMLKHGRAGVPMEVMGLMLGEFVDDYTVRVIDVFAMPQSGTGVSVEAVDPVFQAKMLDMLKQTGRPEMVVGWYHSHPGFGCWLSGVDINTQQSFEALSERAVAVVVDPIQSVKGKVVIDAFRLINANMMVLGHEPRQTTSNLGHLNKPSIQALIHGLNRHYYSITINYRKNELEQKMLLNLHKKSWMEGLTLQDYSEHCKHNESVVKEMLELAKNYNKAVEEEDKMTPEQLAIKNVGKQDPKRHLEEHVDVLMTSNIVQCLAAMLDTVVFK
Outline: as §1

Measured: log2 ratio of Biotin-Ahx-Ub-VS probe labelling

N#Cc1ccc(Cl)cc1NC(=O)CCl
inactive: [1] -0.385 | [2] 0.0423 | [3] -0.413 | [4] -0.305 | [5] -0.153 | [6] -0.514 | [7] -0.47 | [8] -0.0467 | [9] -0.0196 | [10] 0.0781
